# Shown are actives, neighbours in structure and some others; about 3.6% of the full set was active somewhere.
# LGR2 inh – inhibitors of bursicon-induced LGR2 CRE-luciferase signal, primary screen, cell-based, HEK293, CRE-luciferase reporter, bursicon stimulation; Drosophila bursicon receptor LGR2 (rickets); bursicon-stimulated, 4 h; inhibition, % at 9.99 µM; actives 0.35% (n = 380,000);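 active = drop in luminescence signal, shown as inhibition above about 50% in the replicate tests, limit read from the data, passing the limit was not always enough; inconclusive = probably only some replicates passing the limit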;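 note: agonist challenge used bursicon conditioned medium at about half maximal strength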
# TROY NFkB inh – inhibitors of TROY-driven NF-kB signaling, primary screen, Q293 LMP1-TROYcd cells, NF-kB luciferase, uHTS; Q293 LMP1-TROYcd NF-kB luciferase reporter, 4 h; inhibition, % at 10 µM; actives 0.98% (n = 360,000); AID 1347056, 2019;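 active = compounds whose plate-normalised and pattern-corrected inhibition of the luciferase reporter signal at the single screening dose is 50% or more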
# HSF1 activator – HSF-1 activators, primary screen, NIH3T3-HGL cells, MG132 stress, luminescence, single point; activation, % at 9 µM; AID 504408, 2011; actives 1.7% (n = 300,000); NIH3T3-HGL HSF-1 luciferase reporter, 8 h; 100% = twice DMSO control signal;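 active = mean replicate activation of at least 50% with a set share of replicates each reaching 50%; inconclusive = only one of those two conditions met; inactive = mean below 50% and too few replicates reaching it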;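 note: 0% = median of the neutral control wells and 100% = twice that signal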
# HSF1 inhib – HSF1 inhibitors in luciferase reporter cells, primary screen, cell-based, NIH3T3, luminescence. NIH3T3-HGL HSE-luciferase, MG132-induced, luminescence 8 h; active compounds read low. activity change, negative = inhibition, % at 7.5 µM (by protocol). AID 2098, 2009. actives 0.77% (n = 300,000);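 active = more than half of replicate wells show activity change below -50%, luminescence cut by over half; inconclusive = some wells, but at most half, below -50%; inactive = no replicate well below -50%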;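 note: luciferase reports HSF-1 transcriptional activity via heat shock element; 0% = median of DMSO wells and -100% = zero luminescence signal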
# TWEAK Fn14 block – inhibitors of TWEAK-Fn14 signaling, primary screen, luciferase reporter cells, uHTS. actives 2% (n = 360,000). inhibition, % at 10 µM. AID 1159606, 2016. TWEAK-stimulated Fn14 reporter cells, luciferase luminescence, 8 h; in the data active = inhibition above about 50%
# EBV LMP1 NFkB – EBV LMP1-driven NF-kappaB luciferase reporter inhibitors, primary screen, cell-based, luminescence, single point; LMP1-induced NF-kappaB luciferase reporter cells; inhibition, % at 12.5 µM; actives 0.69% (n = 350,000); in the data active = inhibition above about 41%; inconclusive = no clear call, values can overlap the other calls;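 note: 0% = neutral control wells and 100% = reference inhibitor control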
# An asterisk follows results filed as active; ? = inconclusive; / = not tested or not shown; ! = not active in a repeat.
SMILES,LGR2 inh,TROY NFkB inh,HSF1 activator,HSF1 inhib,TWEAK Fn14 block,EBV LMP1 NFkB
O=C(NC1CCC1)[C@H]1[C@H](CO)[C@H]2Cn3c(ccc(-c4ccccc4)c3=O)[C@@H]1N2CC1CC1,1.6,/,/,/,/,/
O=C(COc1ccc(Br)cc1Br)NN1C(=O)c2ccccc2C1=O,23.3,-14.5,-2.9,-2.8,19.3,/
CC1=CC(C)(C)Nc2ccc(OC(=O)C(Cc3ccccc3)N3C(=O)c4ccccc4C3=O)cc21 (stereo unspecified),/,-3.7,?,33.6,110.3*,1.0
Oc1ccc(C=NNc2ccccn2)c(O)c1,26.0,0.8,/,/,21.6,?
O=C(Nc1ccc2c(c1)OCCO2)C(=S)NCc1ccccc1,-39.6,-49.4,68.1*,44.7,-10.9,-13.4
CC(C)c1cn(CC[C@H]2CC[C@@H](NS(=O)(=O)c3ccccc3)[C@@H](CO)O2)nn1,3.5,/,/,/,/,/
Cc1ccc(O)c(N=Nc2ccc(S(=O)(=O)N3CCCC3)cc2)c1,-11.9,-47.9,-2.4,10.1,3.1,-3.9
CO[C@H]1CN(C)C(=O)c2ccc(NC(=O)c3ccccc3F)cc2OC[C@@H](C)N(CC2CC2)C[C@H]1C,-6.0,/,/,/,/,/
CC1Cc2ccccc2N1C(=O)COC(=O)c1ccc(S(=O)(=O)N(C)C)cc1 (stereo unspecified),/,13.2,-81.9,-77.5*,5.2,-1.8
O=C(NC1CC1)c1cccc2c1C(=O)c1ccc(N3CCC(Cc4ccccc4)CC3)cc1S2(=O)=O,30.9,29.6,/,/,63.5*,6.5
Cc1nn(CC(=O)O)c(=O)c2ccccc12,/,-3.5,-6.2,-8.3,-13.0,2.4
COc1ccc(S(=O)(=O)Nc2ccc3c(c2)C(=O)N([C@@H](C)CO)C[C@@H](C)[C@@H](CN(C)Cc2ccc(C(=O)O)cc2)OCCCC[C@H](C)O3)cc1,1.4,/,/,/,/,/
CN1CCS/C1=C\C=C1/SC(=S)N(CC(=O)O)C1=O,1.3,-8.5,-12.1,-17.3,13.8,5.3
CC(=O)c1ccc(NC(=O)CO/N=C(\C)c2cccs2)cc1,-39.5,-19.5,-13.6,-0.2,-3.6,-9.4
CO[C@@H](CN(C)C(=O)c1ccccc1F)[C@@H](C)CN([C@H](C)CO)S(=O)(=O)c1ccc(C)cc1,-19.3,/,/,/,/,/
O=C1C=C(NCc2ccccc2)c2ccccc2C1=O,96.0*,24.7,70.3*,50.6,69.1*,-11.9
O=C1C2CC=CCC2C(=O)N1Cc1nnc(-c2ccc(Cl)cc2)o1 (stereo unspecified),-44.4,-65.8,55.9*,28.6,-30.2,-18.4
CCOc1ccc(NC(=S)Nc2ccc(Br)cc2Cl)cc1,-8.4,57.5*,-14.8,-11.3,17.6,3.8
CO[C@H]1CN(C)C(=O)c2ccc(NC(=O)C3CCCCC3)cc2OC[C@@H](C)N(C)C[C@@H]1C,8.5,/,/,/,/,/
CSc1ncccc1C(=O)OCc1ccccc1,-26.2,-72.3,57.7*,27.6,-29.3,-0.2
CCC(=O)N1[C@@H]2c3ccc(/C=C/c4ccccc4)c(=O)n3C[C@@H]2[C@@H](CO)[C@@H]1C(=O)OC,4.1,/,/,/,/,/
CN(C)CC(C)(C)CNS(=O)(=O)c1ccc(Cl)c(Cl)c1,-1.9,51.8*!,5.6,-6.8,1.5,-0.5
Cc1ccccc1Oc1nc2c(C)cccn2c(=O)c1/C=C(\C#N)C(=O)Nc1c(C)n(C)n(-c2ccccc2)c1=O,3.7,43.7,136.6*,104.8,52.5*,14.4
COc1ccc2c3c(n(C)c2c1)[C@H](CO)N(C(=O)NC(C)C)CC31CN(C(C)=O)C1,-5.0,/,/,/,/,/
C=CCN(c1ccccc1)S(=O)(=O)c1cccc(C(=O)Nc2nc3ccccc3[nH]2)c1,-0.4,15.4,1.1,0.0,53.8*,-4.6
SMILES,LGR2 inh,TROY NFkB inh,HSF1 activator,HSF1 inhib,TWEAK Fn14 block,EBV LMP1 NFkB
C[C@H](CO)N1C[C@H](C)[C@@H](CN(C)Cc2ccc(O)cc2)OCc2ccccc2-c2c(n(C)c3ccccc23)C1=O,9.1,/,/,/,/,/
CC(C)NC(=O)N1CC2(C1)[C@@H](c1ccccc1)[C@@H](CO)N2C(=O)C1CCCC1,-10.3,/,/,/,/,/
NC(N)=NC(=O)c1nc(Cl)c(N2CCCCCC2)nc1N,-56.9,-65.9,/,/,-31.3,74.0*
C/C(=N\NC(=S)Nc1cccc(C)c1)c1ccccc1,/,-26.7,11.6,4.7,-13.4,-15.5
COc1ccc(CN2CCN(C(=O)CC(C)C)CC2)c2ccccc12,/,6.8,7.2,3.0,-25.4,-5.6
O=C(Nc1ccc(Oc2ccc(NC(=O)Nc3ccc([N+](=O)[O-])cc3)cc2)cc1)Nc1ccc([N+](=O)[O-])cc1,9.1,26.1,1.5,-5.8,86.8*,25.0
C[C@H](CO)N1C[C@H](C)[C@H](CN(C)S(=O)(=O)c2ccc(Cl)cc2)Oc2ccc(NC(=O)CCN3CCOCC3)cc2C1=O,-14.4,/,/,/,/,/
CCCCC(CC)CO (stereo unspecified),/,9.5,/,/,2.9,-10.0
COc1ccc(-c2cc(-c3cc(C)ccc3O)[nH]n2)cc1,-78.3,-27.5,264.5*,251.8,23.9,-64.4
CC(=O)c1ccc(OCc2cc(C(=O)N(C)C(C)c3ccon3)no2)cc1 (stereo unspecified),-8.9,-6.3,-12.0,-2.4,84.3*,-2.4
N#C[C@@H]1N[C@@H](CO)[C@@H]1c1ccc(C2=CCCCC2)cc1,-31.8,/,/,/,/,/
CC(C)CNC(=O)c1coc(=O)c(Br)c1,/,3.7,18.1,10.2,47.9,24.5
Cn1nnnc1Sc1ccc([N+](=O)[O-])cc1Cl,-8.0,19.5,1.3,-10.7,13.4,-5.0
CCC(=O)N1CCc2cc(Br)cc(S(=O)(=O)NCCCN(C)Cc3ccccc3)c21,-9.0,-18.8,19.9,1.7,42.5,-5.1
Cc1ccccc1CNc1ccc(C(CC(N)=O)NC(=O)c2ccc(Br)cc2)cc1[N+](=O)[O-] (stereo unspecified),-9.4,22.6,3.9,1.3,-10.2,59.6*
C[C@@H]1CN([C@H](C)CO)C(=O)c2cc(NS(C)(=O)=O)ccc2O[C@@H](C)CCCCO[C@@H]1CN(C)S(=O)(=O)c1ccccc1,-3.8,/,/,/,/,/
COC(=O)c1ccc(CSc2ncnc3c2nnn3-c2ccc(F)cc2)o1,/,55.3*,/,/,-22.4,-2.7
Cc1cccc(N(C(=O)CNC(=O)c2ccco2)C(C(=O)NCC2CCCO2)c2ccccc2)c1 (stereo unspecified),6.8,1.7,-0.1,-1.8,67.0*,2.7
COCC(=O)N(C)C[C@@H]1Oc2ncc(-c3ccc(C)cc3)cc2C(=O)N([C@H](C)CO)C[C@@H]1C,-4.4,/,/,/,/,/
C(=N\Nc1nc2ccccc2s1)/c1ccccn1,103.6*,/,-88.3,-86.7*,/,/
N#C[C@H]1[C@H](c2ccc(-c3ccccc3F)cc2)[C@@H](CO)N1C(=O)C1CC1,-1.9,/,/,/,/,/
CCN(CC)S(=O)(=O)c1ccc2[nH]cc(C(=O)NCCC3=CCCCC3)c(=O)c2c1,/,43.5,-8.7,7.1,58.5*,-0.4
CO[C@@H]1CN(C)C(=O)c2cc(NC(=O)C3CC3)ccc2OC[C@H](C)N(Cc2cncnc2)C[C@H]1C,-10.3,/,/,/,/,/

# Compound activity from PubChem.
